Legend:
Assay in all cases: DAPPL (digital affinity profiling via proximity ligation, sequencing); 10 mM Tris-HCl pH 7.5, 50 mM NaCl, 1 mM DTT, 4% glycerol, room temperature, 30 min; GST-TFs on glutathione beads, 16-mer random dsDNA library, 0.1% formaldehyde crosslink after washing; high values mean tight binding
Details in all cases: protein: recombinant; tags: N-terminal GST; dsDNA, one strand shown
[1] = molecular target: T1, FLI1 (Homo sapiens, UniProt Q01543 1-452)
T1 sequence: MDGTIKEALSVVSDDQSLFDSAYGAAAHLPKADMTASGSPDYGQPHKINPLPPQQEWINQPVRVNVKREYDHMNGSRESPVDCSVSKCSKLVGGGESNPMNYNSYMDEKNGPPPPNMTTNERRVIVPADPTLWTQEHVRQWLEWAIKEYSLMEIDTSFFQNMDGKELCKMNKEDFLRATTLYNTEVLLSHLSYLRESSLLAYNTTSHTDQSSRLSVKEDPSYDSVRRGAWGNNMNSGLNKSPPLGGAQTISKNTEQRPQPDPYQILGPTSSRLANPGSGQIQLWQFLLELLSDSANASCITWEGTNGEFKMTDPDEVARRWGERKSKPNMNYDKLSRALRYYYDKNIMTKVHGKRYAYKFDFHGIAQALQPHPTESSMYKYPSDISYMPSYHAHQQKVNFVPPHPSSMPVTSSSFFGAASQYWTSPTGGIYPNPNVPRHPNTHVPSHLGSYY
How it was run: (§1)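 Binding signal is each hexamer's read frequency for a factor divided by its frequency in the tag-only sample. The factors were GST-fused human transcription factors from yeast, captured on glutathione beads, DNA-barcoded and pooled with that sample. Pools were incubated with 200 nmole of a random double-stranded 16-mer DNA library in Tris/NaCl/DTT/glycerol buffer at room temperature for 30 min, then washed, crosslinked with 0.1% formaldehyde, proximity-ligated with BsaI/T4 ligase (1 h, 37 °C), PCR-amplified and sequenced on an Illumina NextSeq500.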

[2] = molecular target: T2, ELK1 (Homo sapiens, UniProt P19419 1-428)
T2 sequence: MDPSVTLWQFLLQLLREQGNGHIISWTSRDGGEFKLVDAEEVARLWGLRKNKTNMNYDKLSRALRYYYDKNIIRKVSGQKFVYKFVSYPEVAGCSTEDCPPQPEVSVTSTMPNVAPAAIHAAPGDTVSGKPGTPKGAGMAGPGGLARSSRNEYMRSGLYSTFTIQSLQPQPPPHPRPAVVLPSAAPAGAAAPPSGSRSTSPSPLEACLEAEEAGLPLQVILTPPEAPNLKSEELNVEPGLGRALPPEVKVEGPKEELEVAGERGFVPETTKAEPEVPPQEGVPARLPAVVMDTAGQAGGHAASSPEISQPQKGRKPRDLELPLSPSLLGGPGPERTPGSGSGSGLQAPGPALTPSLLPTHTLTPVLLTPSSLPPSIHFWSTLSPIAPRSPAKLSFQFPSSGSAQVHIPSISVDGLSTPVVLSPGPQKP
How it was run: as §1

[3] = molecular target: T3, GABPA (Homo sapiens, UniProt Q06546 1-454)
T3 sequence: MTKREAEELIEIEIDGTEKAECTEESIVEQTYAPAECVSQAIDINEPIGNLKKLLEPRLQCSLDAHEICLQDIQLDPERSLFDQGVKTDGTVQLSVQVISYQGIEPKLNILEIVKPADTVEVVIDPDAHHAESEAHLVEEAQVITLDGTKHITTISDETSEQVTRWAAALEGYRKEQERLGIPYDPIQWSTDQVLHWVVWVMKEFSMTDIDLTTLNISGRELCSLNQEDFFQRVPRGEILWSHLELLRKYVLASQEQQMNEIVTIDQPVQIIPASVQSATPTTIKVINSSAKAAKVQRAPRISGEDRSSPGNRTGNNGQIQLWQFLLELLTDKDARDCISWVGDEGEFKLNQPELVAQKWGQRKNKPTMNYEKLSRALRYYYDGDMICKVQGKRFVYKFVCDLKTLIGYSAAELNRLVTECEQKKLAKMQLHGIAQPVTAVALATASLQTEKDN
How it was run: as §1

[4] = molecular target: T4, ERG (Homo sapiens, UniProt P11308 1-479)
T4 sequence: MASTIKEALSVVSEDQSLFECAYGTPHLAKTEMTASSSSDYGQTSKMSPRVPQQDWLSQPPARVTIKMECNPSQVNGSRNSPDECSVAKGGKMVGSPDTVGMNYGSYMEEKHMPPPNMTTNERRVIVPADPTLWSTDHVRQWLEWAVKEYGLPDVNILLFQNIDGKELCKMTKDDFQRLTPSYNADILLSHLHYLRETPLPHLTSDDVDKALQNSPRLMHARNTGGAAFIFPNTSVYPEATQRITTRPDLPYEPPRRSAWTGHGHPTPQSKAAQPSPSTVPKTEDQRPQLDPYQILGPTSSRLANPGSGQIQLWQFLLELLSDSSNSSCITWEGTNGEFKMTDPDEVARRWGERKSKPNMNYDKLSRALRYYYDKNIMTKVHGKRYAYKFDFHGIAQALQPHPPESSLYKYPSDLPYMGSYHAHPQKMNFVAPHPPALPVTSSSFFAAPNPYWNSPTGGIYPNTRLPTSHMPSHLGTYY
How it was run: as §1

[5] = molecular target: ELF1 (Homo sapiens, UniProt P32519 1-619)
How it was run: as §1

[6] = molecular target: T5, EHF (Homo sapiens, UniProt Q9NZC4 1-300)
T5 sequence: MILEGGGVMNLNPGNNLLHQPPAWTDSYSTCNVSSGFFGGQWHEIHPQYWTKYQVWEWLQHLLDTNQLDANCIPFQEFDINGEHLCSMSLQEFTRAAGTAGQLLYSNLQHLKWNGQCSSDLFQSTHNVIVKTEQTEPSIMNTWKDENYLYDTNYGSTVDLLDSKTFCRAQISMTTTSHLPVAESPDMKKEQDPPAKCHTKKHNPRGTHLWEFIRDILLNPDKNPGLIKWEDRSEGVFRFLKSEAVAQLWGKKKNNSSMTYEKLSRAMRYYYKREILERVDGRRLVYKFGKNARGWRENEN
How it was run: as §1

[7] = molecular target: SPI1 (Homo sapiens, UniProt P17947 1-270)
How it was run: as §1

[8] = molecular target: SPIB (Homo sapiens, UniProt Q01892 1-262)
How it was run: as §1

[9] = molecular target: T6, ELK3 (Homo sapiens, UniProt P41970 1-407)
T6 sequence: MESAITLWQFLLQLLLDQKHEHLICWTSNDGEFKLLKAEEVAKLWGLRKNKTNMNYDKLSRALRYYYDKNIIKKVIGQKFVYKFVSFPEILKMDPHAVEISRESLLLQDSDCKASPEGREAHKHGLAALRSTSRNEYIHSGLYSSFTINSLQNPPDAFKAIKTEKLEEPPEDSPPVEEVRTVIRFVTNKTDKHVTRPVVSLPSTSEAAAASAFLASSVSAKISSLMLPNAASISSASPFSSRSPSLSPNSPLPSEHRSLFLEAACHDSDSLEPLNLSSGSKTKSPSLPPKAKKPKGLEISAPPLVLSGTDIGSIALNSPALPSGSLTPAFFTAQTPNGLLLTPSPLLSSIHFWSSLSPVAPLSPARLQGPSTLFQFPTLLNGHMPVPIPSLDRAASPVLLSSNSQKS
How it was run: as §1

ELF1, sequence (P32519 whole entry): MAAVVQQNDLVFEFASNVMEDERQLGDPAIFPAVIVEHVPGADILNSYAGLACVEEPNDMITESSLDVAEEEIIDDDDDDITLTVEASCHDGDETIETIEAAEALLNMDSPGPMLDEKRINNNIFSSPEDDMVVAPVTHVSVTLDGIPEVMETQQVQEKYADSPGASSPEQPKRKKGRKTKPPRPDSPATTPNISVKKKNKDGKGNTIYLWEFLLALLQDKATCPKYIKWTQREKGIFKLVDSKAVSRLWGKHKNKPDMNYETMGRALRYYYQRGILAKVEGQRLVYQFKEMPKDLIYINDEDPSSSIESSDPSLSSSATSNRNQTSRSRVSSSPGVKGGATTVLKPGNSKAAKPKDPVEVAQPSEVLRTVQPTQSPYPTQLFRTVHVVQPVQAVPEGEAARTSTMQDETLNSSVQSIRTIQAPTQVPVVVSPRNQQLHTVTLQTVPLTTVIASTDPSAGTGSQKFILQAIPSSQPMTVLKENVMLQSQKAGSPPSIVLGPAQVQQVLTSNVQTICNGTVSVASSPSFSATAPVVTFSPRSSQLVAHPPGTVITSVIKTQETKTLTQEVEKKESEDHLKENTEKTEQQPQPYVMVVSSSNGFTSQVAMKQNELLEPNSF
SPIB, sequence (Q01892 whole entry): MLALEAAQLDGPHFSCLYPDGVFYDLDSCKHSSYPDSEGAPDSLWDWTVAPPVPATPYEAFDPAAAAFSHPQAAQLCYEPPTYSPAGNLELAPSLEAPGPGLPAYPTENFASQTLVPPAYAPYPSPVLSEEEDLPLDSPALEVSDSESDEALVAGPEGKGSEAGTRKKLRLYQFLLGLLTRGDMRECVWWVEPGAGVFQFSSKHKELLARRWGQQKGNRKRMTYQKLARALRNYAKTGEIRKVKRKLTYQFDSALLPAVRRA

Sequence	binding signal [1]	binding signal [2]	binding signal [3]	binding signal [4]	binding signal [5]	binding signal [6]	binding signal [7]	binding signal [8]	binding signal [9]
AAGTCT	1.28 fold enrichment (6-mer frequency, TF over GST control)	1.18 fold enrichment (6-mer frequency, TF over GST control)	1.07 fold enrichment (6-mer frequency, TF over GST control)	1.12 fold enrichment (6-mer frequency, TF over GST control)	1.14 fold enrichment (6-mer frequency, TF over GST control)	1.13 fold enrichment (6-mer frequency, TF over GST control)	1.27 fold enrichment (6-mer frequency, TF over GST control)	1.29 fold enrichment (6-mer frequency, TF over GST control)	1.18 fold enrichment (6-mer frequency, TF over GST control)
CCTAAT	1.32 fold enrichment (6-mer frequency, TF over GST control)	1.12 fold enrichment (6-mer frequency, TF over GST control)	1.29 fold enrichment (6-mer frequency, TF over GST control)	1.34 fold enrichment (6-mer frequency, TF over GST control)	1.39 fold enrichment (6-mer frequency, TF over GST control)	1.28 fold enrichment (6-mer frequency, TF over GST control)	1.34 fold enrichment (6-mer frequency, TF over GST control)	1.44 fold enrichment (6-mer frequency, TF over GST control)	1.29 fold enrichment (6-mer frequency, TF over GST control)
AATGGC	1.32 fold enrichment (6-mer frequency, TF over GST control)	1.33 fold enrichment (6-mer frequency, TF over GST control)	1.37 fold enrichment (6-mer frequency, TF over GST control)	1.43 fold enrichment (6-mer frequency, TF over GST control)	1.39 fold enrichment (6-mer frequency, TF over GST control)	1.5 fold enrichment (6-mer frequency, TF over GST control)	1.39 fold enrichment (6-mer frequency, TF over GST control)	1.37 fold enrichment (6-mer frequency, TF over GST control)	1.26 fold enrichment (6-mer frequency, TF over GST control)
ATTACC	1.22 fold enrichment (6-mer frequency, TF over GST control)	1.13 fold enrichment (6-mer frequency, TF over GST control)	1.16 fold enrichment (6-mer frequency, TF over GST control)	1.26 fold enrichment (6-mer frequency, TF over GST control)	1.23 fold enrichment (6-mer frequency, TF over GST control)	1.4 fold enrichment (6-mer frequency, TF over GST control)	1.16 fold enrichment (6-mer frequency, TF over GST control)	1.36 fold enrichment (6-mer frequency, TF over GST control)	1.26 fold enrichment (6-mer frequency, TF over GST control)
TCCGCA	2.2 fold enrichment (6-mer frequency, TF over GST control)	2.22 fold enrichment (6-mer frequency, TF over GST control)	2.07 fold enrichment (6-mer frequency, TF over GST control)	2.03 fold enrichment (6-mer frequency, TF over GST control)	2.01 fold enrichment (6-mer frequency, TF over GST control)	2.03 fold enrichment (6-mer frequency, TF over GST control)	2.85 fold enrichment (6-mer frequency, TF over GST control)	2.18 fold enrichment (6-mer frequency, TF over GST control)	2.24 fold enrichment (6-mer frequency, TF over GST control)
TCACCA	1.18 fold enrichment (6-mer frequency, TF over GST control)	1.23 fold enrichment (6-mer frequency, TF over GST control)	1.12 fold enrichment (6-mer frequency, TF over GST control)	1.14 fold enrichment (6-mer frequency, TF over GST control)	1.18 fold enrichment (6-mer frequency, TF over GST control)	1.06 fold enrichment (6-mer frequency, TF over GST control)	1.21 fold enrichment (6-mer frequency, TF over GST control)	1.2 fold enrichment (6-mer frequency, TF over GST control)	1.22 fold enrichment (6-mer frequency, TF over GST control)
TCACGC	1.35 fold enrichment (6-mer frequency, TF over GST control)	1.18 fold enrichment (6-mer frequency, TF over GST control)	1.22 fold enrichment (6-mer frequency, TF over GST control)	1.18 fold enrichment (6-mer frequency, TF over GST control)	1.2 fold enrichment (6-mer frequency, TF over GST control)	1.24 fold enrichment (6-mer frequency, TF over GST control)	1.17 fold enrichment (6-mer frequency, TF over GST control)	1.17 fold enrichment (6-mer frequency, TF over GST control)	1.28 fold enrichment (6-mer frequency, TF over GST control)

Reference: article PMC7862700, “An all-to-all approach to the identification of sequence-specific readers for epigenetic DNA modifications on cytosine”
